This is a sample that favours compounds with a hit; in the whole collection about 4.1% have one here.
PfHsp90 yeast 2 – growth inhibition of yeast expressing Plasmodium Hsp90 | 0.32% of 310,000 active | inhibition, % at 9.4 µM | S. cerevisiae expressing PfHsp90, BacTiter-Glo ATP, 48 h; yeast lacking PDR1 and PDR3 efflux regulators;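 active = every replicate shows inhibition above about 80%, whatever the replicate mean, limit read from the data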
tim10-1 inh – inhibits growth of tim10-1 mutant yeast; inhibition, % at 20 µM; S. cerevisiae tim10-1 ts strain growth, BacTiter-Glo, 24 h; 2.2% of 330,000 active; AID 463190;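 active = inhibition of at least 40%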;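 also: mutant grown at 25 °C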
NALP1 yeast inh – blocks the NALP1 inflammasome reconstituted in yeast | S. cerevisiae NALP1/ASC/caspase-1 growth, X-gal OD620, 72 h | inhibition, % at 10 µM | 0.61% of 280,000 active; in the data active = inhibition mostly above about 24%, no sharp cut-off; inactive = mostly below about 32%
TIM10 inh – inhibits growth of TIM10 yeast strain | S. cerevisiae TIM10 strain growth, BacTiter-Glo luminescence, 24 h | inhibition, % at 10 µM | 1.4% of 330,000 active | AID 463195;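 active = inhibition of 40% or more at the single tested concentration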;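 also: wild-type TIM10 isogenic control strain grown at permissive 25 °C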
NALP3 yeast inh – blocks the NALP3 inflammasome reconstituted in yeast. inhibition, % at 10 µM. AID 2825. 0.39% of 330,000 active. Yeast reconstituted NLRP3/ASC/caspase-1, beta-gal luminescence, 24 h;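 active = inhibition of 50% or more; inactive = inhibition below 50%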
tim23-1 inh – inhibits growth of tim23-1 mutant yeast. inhibition, % at 20 µM. 1.3% of 330,000 active. S. cerevisiae tim23-1 growth, BacTiter-Glo luminescence, 24 h. AID 463212;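 active = growth inhibition of the mutant yeast at or above 50%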;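 also: temperature-sensitive mutant grown at 25 °C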
NALP3 yeast conf – confirmation of NALP3 inhibitors in yeast | inhibition, % at 10 µM | shares compounds with NALP3 yeast inh | 81% of 1,300 active | yeast expressing human NALP3, luminescence | AID 435006; in the data active = inhibition above about 48%
Casp1 ASC ctr – counter-screen for NALP3 inhibitors: yeast caspase-1-ASC | shares compounds with NALP3 yeast inh | yeast expressing Caspase-1-ASC, luminescence counter screen | 66% of 1,000 active | inhibition, % at 10 µM
NALP3 yeast rt – retest-confirmed inhibitor of NALP3 in yeast; shares compounds with NALP3 yeast inh; yeast expressing human NALP3, luminescence read-out; inhibition, % at 10 µM; 53% of 1,000 active; AID 488794
A number is an active result. Rule as the data show it, unless noted: active = inhibition above about 50%; inactive = the rest.

Results for O=C(CCO)c1ccc(O)cc1 ?
PfHsp90 yeast 2: inactive; tim10-1 inh: inactive; NALP1 yeast inh: inactive; TIM10 inh: inactive; NALP3 yeast inh: inactive; tim23-1 inh: inactive

What do the screens show for `C[C@H](CCC(=O)O)[C@H]1CC[C@H]2[C@@H]3CC[C@@H]4C[C@H](O)CC[C@]4(C)[C@H]3CC[C@]12C`?
PfHsp90 yeast 2: inactive; tim10-1 inh: inactive; TIM10 inh: inactive; NALP3 yeast inh: 71.9; tim23-1 inh: inactive; NALP3 yeast conf: 77.5; Casp1 ASC ctr: 78.2; NALP3 yeast rt: 61.5

What do the screens show for `CNC(=O)/C(C#N)=C/c1ccc(OCCOc2ccccc2)cc1`?
PfHsp90 yeast 2: inactive; tim10-1 inh: inactive; NALP1 yeast inh: inactive; TIM10 inh: inactive; NALP3 yeast inh: 56; tim23-1 inh: inactive; NALP3 yeast conf: 73; Casp1 ASC ctr: 58; NALP3 yeast rt: inactive

Results for COc1ccc(CNC(=O)C2COc3ccccc3O2)c(OC)c1 (stereo not drawn) ?
tim10-1 inh: inactive; NALP1 yeast inh: inactive; TIM10 inh: inactive; NALP3 yeast inh: 53; tim23-1 inh: inactive; NALP3 yeast conf: 65; Casp1 ASC ctr: inactive; NALP3 yeast rt: inactive

Results for COc1ccc(Cc2nnc(SCC(=O)Nc3ccccc3)[nH]c2=O)cc1 ?
tim10-1 inh: inactive; TIM10 inh: inactive; NALP3 yeast inh: inactive; tim23-1 inh: inactive

Results for CCCCCC(=O)N1CCN(CCN=CC2=C(O)CC(c3ccco3)CC2=O)CC1 (stereo not drawn) ?
tim10-1 inh: inactive; NALP1 yeast inh: inactive; TIM10 inh: inactive; NALP3 yeast inh: 53; tim23-1 inh: inactive; NALP3 yeast conf: 54; Casp1 ASC ctr: inactive; NALP3 yeast rt: 52

Results for COc1ccc(C(=O)NC(=S)NNC(=O)c2ccc(C)cc2)cc1 ?
PfHsp90 yeast 2: inactive; tim10-1 inh: inactive; TIM10 inh: inactive; NALP3 yeast inh: 54; tim23-1 inh: inactive; NALP3 yeast conf: 66; Casp1 ASC ctr: 55; NALP3 yeast rt: 60

How did CCC1Nc2ncnc(N3CCN(c4ccccn4)CC3)c2N(Cc2ccc(Br)cc2)C1=O (stereo not drawn) do in these assays?
PfHsp90 yeast 2: inactive; tim10-1 inh: inactive; TIM10 inh: inactive; NALP3 yeast inh: 55.7; tim23-1 inh: inactive; NALP3 yeast conf: 69.6; Casp1 ASC ctr: inactive; NALP3 yeast rt: 65.7

What do the screens show for `c1ccc2nc(-c3nc4ccccc4[nH]3)ccc2c1`?
PfHsp90 yeast 2: inactive; tim10-1 inh: inactive; NALP1 yeast inh: inactive; TIM10 inh: inactive; NALP3 yeast inh: 53.2; tim23-1 inh: inactive; NALP3 yeast conf: 67.2; Casp1 ASC ctr: inactive; NALP3 yeast rt: inactive

What do the screens show for `CSc1oc(-c2ccccc2)nc1S(=O)(=O)c1ccc(C)cc1`?
PfHsp90 yeast 2: inactive; tim10-1 inh: inactive; NALP1 yeast inh: inactive; TIM10 inh: inactive; NALP3 yeast inh: 53; tim23-1 inh: inactive; NALP3 yeast conf: 68; Casp1 ASC ctr: 56; NALP3 yeast rt: inactive

What do the screens show for `Cc1ccc(-n2c(C)csc2=N)cc1`?
PfHsp90 yeast 2: inactive; tim10-1 inh: inactive; NALP1 yeast inh: inactive; TIM10 inh: inactive; NALP3 yeast inh: inactive; tim23-1 inh: inactive

Results for CN(CCc1ccccc1)C1CCCN(C(=O)Cn2cccn2)C1 (stereo not drawn) ?
PfHsp90 yeast 2: inactive; tim10-1 inh: inactive; NALP1 yeast inh: inactive; TIM10 inh: inactive; NALP3 yeast inh: inactive; tim23-1 inh: inactive

What do the screens show for `COc1ccc(CNc2cccc3[nH]c(C(F)(F)F)nc23)cc1OC`?
PfHsp90 yeast 2: inactive; tim10-1 inh: inactive; NALP1 yeast inh: inactive; TIM10 inh: inactive; NALP3 yeast inh: inactive; tim23-1 inh: inactive

Results for CCOC(=O)C1CCN(S(=O)(=O)c2cccc(-c3cn4ccccc4n3)c2)CC1 ?
PfHsp90 yeast 2: inactive; tim10-1 inh: inactive; NALP1 yeast inh: inactive; TIM10 inh: inactive; NALP3 yeast inh: inactive; tim23-1 inh: inactive

How did Cn1c(N2CCOCC2)c(/C=N/OC(=O)c2ccc(F)cc2)c2ccccc21 do in these assays?
PfHsp90 yeast 2: inactive; tim10-1 inh: inactive; NALP1 yeast inh: inactive; TIM10 inh: inactive; NALP3 yeast inh: 65; tim23-1 inh: inactive; NALP3 yeast conf: 84; Casp1 ASC ctr: 61; NALP3 yeast rt: 56

Results for O=C(CN1C(=O)c2ccccc2S1(=O)=O)Nc1ccc(S(=O)(=O)Nc2ncccn2)cc1 ?
PfHsp90 yeast 2: inactive; tim10-1 inh: inactive; TIM10 inh: inactive; NALP3 yeast inh: inactive; tim23-1 inh: inactive

How did COc1ccc(Cc2nn3c(-c4ccccc4OC)nnc3s2)cc1 do in these assays?
PfHsp90 yeast 2: inactive; tim10-1 inh: inactive; NALP1 yeast inh: inactive; TIM10 inh: inactive; NALP3 yeast inh: inactive; tim23-1 inh: inactive

How did CCOC(=O)c1cc(C(=O)OCC)c(=O)[nH]c1SCc1ccccc1 do in these assays?
PfHsp90 yeast 2: inactive; tim10-1 inh: inactive; NALP1 yeast inh: inactive; TIM10 inh: inactive; NALP3 yeast inh: inactive; tim23-1 inh: inactive

Results for COC(=O)c1sccc1NC(=O)COc1cccc(C)c1 ?
PfHsp90 yeast 2: inactive; tim10-1 inh: inactive; TIM10 inh: inactive; NALP3 yeast inh: 54.3; tim23-1 inh: inactive; NALP3 yeast conf: 57.7; Casp1 ASC ctr: inactive; NALP3 yeast rt: inactive

Results for COC(=O)C12CCC3(SCCS3)C(C(=O)OC)(CCC13SCCS3)C2 ?
PfHsp90 yeast 2: inactive; tim10-1 inh: inactive; NALP1 yeast inh: inactive; TIM10 inh: inactive; NALP3 yeast inh: 58; tim23-1 inh: inactive; NALP3 yeast conf: inactive

How did COC(=O)CN(c1ccc(C)cc1)S(=O)(=O)c1ccc(F)cc1 do in these assays?
PfHsp90 yeast 2: inactive; tim10-1 inh: inactive; NALP1 yeast inh: inactive; TIM10 inh: inactive; NALP3 yeast inh: 58.0; tim23-1 inh: inactive; NALP3 yeast conf: 55.3

How did Brc1ccc2[nH]ncc2c1 do in these assays?
PfHsp90 yeast 2: inactive; tim10-1 inh: inactive; NALP1 yeast inh: inactive; TIM10 inh: inactive; NALP3 yeast inh: 53.4; tim23-1 inh: inactive; NALP3 yeast conf: inactive; Casp1 ASC ctr: 60.5; NALP3 yeast rt: inactive

Results for CCc1nnc(NC(=S)Nc2ccccc2)s1 ?
PfHsp90 yeast 2: inactive; tim10-1 inh: inactive; NALP1 yeast inh: inactive; TIM10 inh: inactive; NALP3 yeast inh: 55; tim23-1 inh: inactive; NALP3 yeast conf: inactive

What do the screens show for `CC(=O)c1cccc(S(=O)(=O)N2CCn3cccc3C2C)c1` (stereo not drawn)?
tim10-1 inh: inactive; TIM10 inh: inactive; NALP3 yeast inh: inactive; tim23-1 inh: inactive

Results for Fc1ccccc1-c1nc2ccccc2[nH]1 ?
PfHsp90 yeast 2: inactive; tim10-1 inh: inactive; NALP1 yeast inh: inactive; TIM10 inh: inactive; NALP3 yeast inh: 60.4; tim23-1 inh: inactive; NALP3 yeast conf: 57.8; Casp1 ASC ctr: 53.9; NALP3 yeast rt: 59.5

What do the screens show for `O=C1Cc2ccccc2N1c1ccccc1`?
PfHsp90 yeast 2: inactive; tim10-1 inh: inactive; NALP1 yeast inh: inactive; TIM10 inh: inactive; NALP3 yeast inh: inactive; tim23-1 inh: inactive
